This passage reports growth results from PubChem BioAssay (NCI).

This is part of a sample that, as a whole, favours compounds with a hit. Of some 83,000 tested, about 20% had one in any assay.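 Single-concentration screen, 48 h exposure, 96-well plates. Endpoint: percent growth. Below 10 = active.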 The source made the active and inactive calls.

The test system of this assay is DU-145 prostate. Briefly: NCI-60 one-dose screen, 48 h (100 = growth as untreated, 0 = no growth, -100 = all killed). Particulars: 10 µM unless noted.
In the case of `COc1ccc2ncccc2c1Cc1c(OC)ccc2ncccc12`, the growth is 91.5% (inactive).
Regarding `COc1cc(C2CC(C3C(=O)N(C)C(=O)N(C)C3=O)=NN2c2cc(Cl)cc(Cl)c2)cc(OC)c1OC` (stereo not given), the growth is 107% (inactive).
Take `Cc1sc2nc(NCc3ccccc3)[nH]c(=O)c2c1C`: the growth is 73.4% (inactive).
For the molecule `Cc1cc2c(cc1C)[n+](Cc1ccc3ccccc3n1)cn2Cc1ccc2ccccc2n1`, the growth is 24.1% (inactive).
Turning to `COc1cc(/C=C2\CN(S(=O)(=O)c3ccc(C)cc3)C/C(=C\c3cc(CN4CCOCC4)c(O)c(OC)c3)C2=O)cc(CN2CCOCC2)c1O`, the growth was 29.1% (inactive).
Turning to `O=C1NCCc2c1noc2-c1ccccc1`, the growth was 104% (inactive).
Take `C[C@]12CCC(=O)C=C1CC[C@H]1[C@@H]3C[C@@H](O)[C@](O)(C(=O)CO)[C@@]3(C)C[C@H](O)[C@@]12F`: the growth is 92.4% (inactive).
As to `C/C(=C\CCc1ccsc1)CC/C=C(\C)CCCN1CCSCC1`, the growth is 96.6% (inactive).
As for `COC(=O)Nc1ccc2ccc3c(NC(=O)OC)ccc4ccc1c2c43` (tested in a mixture with another compound), the growth is 86.9% (inactive).
Turning to `O=C(Nc1nc2c(C(F)(F)F)cccc2s1)c1cc(Cl)ccc1O`, the growth was 23% (inactive).
As for `COc1cc(C2=NN(C=O)C(c3cccc(Nc4ccnc5cc(Cl)ccc45)c3)C2)cc(OC)c1OC` (stereo not given), the figure is 80.2% (inactive).
For `COc1cccc(-c2nc(-c3ccc(N)cc3)co2)c1`, the growth is 102% (inactive).
Consider `C[C@@H]1[C@H]2[C@H](C=C3[C@@H]4CC[C@H]5Cc6nc7c(nc6C[C@]5(C)[C@H]4C[C@@H](O)[C@@]32C)C[C@@H]2CC[C@H]3C4=C[C@@H]5O[C@@]6(CC[C@](C)(CO)O6)[C@@H](C)[C@@]5(O)[C@@]4(C)[C@H](O)C[C@@H]3[C@@]2(C)C7)O[C@]12CCC(C)(C)O2`, for which the growth is 45.2% (inactive).
With `O=C(CNC(=O)c1cccc2ccccc12)Nc1ccccc1Oc1cccc(O)c1`, the growth is 17.1% [5 µM] (inactive).
`CCN(CC)CCNCC(=O)Oc1ccc(/C=C/C(=O)CC(=O)/C=C/c2ccc(OC(=O)CNCCN(CC)CC)c(OC)c2)cc1OC`: the growth was -56.6% (active).
For `COc1ccc(-c2cc(-c3nnc(SCC(=O)Nc4ccc(C(C)=O)cc4)n3-c3ccccc3)c3ccccc3n2)cc1OC`, the growth was 110% (inactive).
For `COc1ccc2c(c1)[n+](=O)c(C(=O)/C=C/c1cc(OC)c(OC)c(OC)c1)c(C)n2[O-]`, the growth is 47.6% (inactive).
As to `COc1ccc(-c2nc3sc4c(c3c(=O)[nH]2)CCCCCC4)cc1`, the growth is 66.6% (inactive).
Regarding `CC(=O)Nc1c(Cl)cc2c(c1Cl)Cc1cc([N+](=O)[O-])ccc1-2`, the growth was 93.3% (inactive).
On to `CCN(CC)CCCCCCCNc1c2ccc(Cl)cc2nc2ccc(OC)cc12`, for which the growth was -28.6% (active).
On to `COc1cc(/C=C/c2cc(/C=C/c3ccc(O)c(OC)c3)n(C(=O)c3ccc(Cl)cc3)n2)ccc1O`, for which the growth was 19.9% (inactive).
`Cc1n(Cc2ccc3ccccc3c2)c2ccccc2[n+]1Cc1ccc2ccccc2c1`: the growth is 0.672% (active).
Consider `CCn1cnc(C[C@H](NC(=O)[C@H](CCCCNC(=O)Nc2cc(C(F)(F)F)cc(C(F)(F)F)c2)NC(=O)Nc2cc(C(F)(F)F)cc(C(F)(F)F)c2)C(=O)OC)c1`, for which the growth was -69.5% [100 µM] (active).
As for `O=C(Nc1cccc(-n2cc(-c3ccncc3)c(-c3cc(O)cc(Cl)c3)n2)c1)Nc1ccc(Cl)c(Cl)c1`, the figure is -15.1% (active).
For the molecule `Oc1ccc(/C=N/Nc2nc3ccccc3s2)c(O)c1`, the growth is 32.4% (inactive).
The figure for `Cc1csc(C#Cc2cncc(O)c2)n1` is 116% (inactive); for `COc1cc(/C=C/C(=O)CC(=O)/C=C/c2ccc(OC(=O)CCNC34CC5CC(CC(C5)C3)C4)c(OC)c2)ccc1OC(=O)CCNC12CC3CC(CC(C3)C1)C2` it is -7.16% (active).
The figure for `N/C(=N\C(N)=N\c1nc2ccccc2s1)c1ccnc(Cl)c1` is 26.9% (inactive); for `COc1ccc(NS(=O)(=O)N2CCCCC2)cc1` it is 116% (inactive); for `C=C1CCC2C(C)(COC(=O)CC)C(OC(=O)CC)CCC2(C)C1C/C=C1/C(=O)OCC1OC(=O)CC` (stereo not given) it is 28.9% (inactive).
For `Cc1[nH]ccc2cc3nc4ccccc4c3cc12`, the growth is 34.4% (inactive).
In the case of `CC(C)=CCCC(C)c1ccc(C)c2c1OCN(CC1CCNCC1)C2` (stereo not given), the growth is 93.9% (inactive).
As for `COc1ccc2c(c1)sc1nc(-c3ccc(N(C)C)cc3)cn12`, the growth is 103% (inactive).
On to `COc1cc(/C=C/C(=O)C(C(=O)/C=C/c2ccc(OC(=O)CCNc3nnc(C)s3)c(OC)c2)C(=O)CCNc2nnc(C)s2)ccc1OC(=O)CCNc1nnc(C)s1`, for which the growth was -14.5% (active).
For the molecule `O=C(O)c1ccc2cccnc2c1O`, the growth is 22.2% (inactive).
Regarding `CC[C@@H](c1ccc(O)c(O)c1)[C@@H](CC)c1ccc(O)c(O)c1`, the growth is 110% (inactive).
For the molecule `Cc1ccc(NC(=O)c2sc3nc4c(cc3c2N)C(=O)CCC4)cc1`, the growth was 96.4% (inactive).
For `CCOC(=O)/C=C1/SC(=Nc2ccc(C#N)cc2)N(Cc2ccco2)C1=O`, the growth was 39.2% (inactive).
As for `COP(=O)(OC)C(c1ccc(O)cc1)(c1ccc(O)cc1)c1ccc(O)cc1`, the growth was 105% (inactive).
Take `COc1ccccc1-n1c(-c2ccc(O)cc2C)cn2c3c(=O)[nH]c(=O)n(C)c3nc12`: the growth is 112% (inactive).
